The text below walks through data of ChEMBL document CHEMBL1157539, “Thousands of chemical starting points for antimalarial lead identification” (Nature, 2010).

For one assay, the system named is Plasmodium falciparum. Description: GSK_TCMDC: Inhibition of Plasmodium falciparum 3D7 in whole red blood cells, using parasite LDH activity as an index of growth. Test compounds present at 2uM. The format is functional.
With `O=C(Nc1ccc(Br)cc1)N(CCN1CCOCC1)CC(O)COCc1ccc(Cl)c(Cl)c1.O=C(O)C(F)(F)F` (stereo not given), the Inhibition is given as 94%.
The compound `COc1ccc(CN2CCC(CN3CC4(OC3=O)c3ccccc3-c3ccccc34)C2)c(O)c1` (stereo not given) registered an Inhibition of 100%.
`Cc1cccc2nc(-c3ccc(-c4cccc(NC(=O)c5cnn6cccnc56)c4)cc3)[nH]c12` returned an Inhibition of 91%.
As for `COc1ccc(C=NNc2cc(C)nc3ccc(OC)cc23)c(OC)c1`, the Inhibition turned out to be 100%.
Turning to `CC(C)(C)c1ccc(CNC(=O)c2cc(CNC3CCC(N)CC3)ccc2O)cc1` (stereo not given), the Inhibition stood at 94%.
`CCC(c1ccccc1)c1nn2c(-c3cccs3)nnc2s1` (stereo not given): the Inhibition was 97%.
Take `CN1CCN(c2cc3c(cc2Cl)CCN3C(=O)Nc2ccc(NC(=O)c3ccc(C(F)(F)F)cc3)cc2)CC1.Cl`: the Inhibition was found to be 100%.
`CCCCOC(=O)c1ccc(Nc2cc(C)nc3ccc(OC)cc23)cc1` yielded an Inhibition of 100%.
`CNCCNCc1ccc(-c2ccc(-c3nc4cc(C(F)(F)F)ccc4[nH]3)cc2)cc1.O=C(O)C(F)(F)F` returned an Inhibition of 99%.
Compound `O=C(Nc1ccc(-c2ccccc2)s1)N[C@H]1CCN(Cc2ccc(OCCCN3CCCCC3)cc2)C1` came in with an Inhibition of 100%.
With `Oc1cccc(-c2nc(-c3ccccc3)c(-c3ccc4oc5ccc(-c6[nH]c(-c7cccc(O)c7)nc6-c6ccccc6)cc5c4c3)[nH]2)c1`, the Inhibition is listed as 91%.
Consider `Cc1cc(N(C)C)nc(Nc2ccc(NC(=O)c3ccccc3Cl)cc2)n1`, for which the Inhibition amounted to 88%.
In turn, `O=S1(=O)C=C(c2ccccc2)CC1` came in with an Inhibition of 97%.
In the case of `Cc1cc(N/N=C/c2cccc([N+](=O)[O-])c2)c2ccc(C(F)(F)F)cc2n1`, the Inhibition is given as 100%.
On to `CN(C)CCN(C)Cc1ccc(-c2ccc(NC(=O)c3cccc(C#N)c3)cc2)cc1.O=C(O)C(F)(F)F`, for which the Inhibition was 89%.
In turn, `Cc1cc(=NN=Cc2ccc(Cl)cc2)c2cc(C(F)(F)F)ccc2[nH]1` displayed an Inhibition of 91%.
`O=C(Nc1ccc(Cl)cc1)Nc1cccc(CCNCc2ccccc2)c1.O=C(O)C(F)(F)F` came in with an Inhibition of 100%.
Still for that read-out and setting: with `CCc1c[nH]c2c(N3CCCCC3=O)cc(C(=O)N[C@@H](Cc3ccccc3)[C@H](O)CNCc3cccc(OC)c3)cc12.O=CO` the figure was 100%; with `Cc1nc(Nc2ccc(F)cc2)nc(N2CCc3ccccc3C2C)c1CO` (stereo not given), 100%; with `COc1cc2nccc(Nc3ccc(NC(=O)c4ccc(C)cc4)c(O)c3)c2cc1OC.Cl`, 100%.
As to `O=C(Nc1cccc(CN2CCCN(CCc3ccccc3)CC2)c1)c1ccc(Cl)c(Cl)c1.O=C(O)C(F)(F)F`, the Inhibition is 86%.
As for `COc1ccc2c(c1)CC(NCc1ccc(-c3ccc4nc[nH]c4c3)cc1)C2.O=C(O)C(F)(F)F` (stereo not given), the Inhibition was 100%.
The compound `O=C(Nc1ccc(OC2CCN(Cc3ccsc3)C2)c(Cl)c1)c1ccc(F)cc1.O=C(O)C(F)(F)F` (stereo not given) registered an Inhibition of 89%.
On to `CCOc1ccc(OCC(=O)Nc2nc(-c3ccc(OC)cc3)c(C)s2)cc1`, for which the Inhibition was 99%.
Regarding `CC(C)c1cccc(OCC2CCN(c3ncc(C(=O)NC4CC4)cc3Cl)CC2)c1`, the Inhibition amounted to 94%.
Consider `Cc1ccc(C)c(NC(=O)Nc2ccc(Nc3nc(C)cc(N4CCOCC4)n3)cc2)c1`, for which the Inhibition came out at 98%.
Compound `CCN(CC)CCCC(C)N=c1cc(C=Cc2ccccc2Cl)[nH]c2cc(Cl)ccc12.O=P(O)(O)O` (stereo not given) yielded an Inhibition of 99%.
The compound `COc1ccc2nccc(N/N=C/c3ccc([N+](=O)[O-])cc3)c2c1` gave an Inhibition of 100%.
The compound `COc1ccc2ncc(Cl)c(CCN3CCC(NCc4ccc5c(n4)NC(=O)CS5)CC3)c2c1.Cl` showed an Inhibition of 100%.
`Cc1c(-c2ccc(C(=O)NC3CC(C)(C)NC(C)(C)C3)cc2)[nH]c2cc(Cl)c(Cl)cc12` registered an Inhibition of 98%.
`COc1ccc2nc(C)cc(Nc3ccc(Oc4ccc(Cl)cc4)c(Cl)c3)c2c1`: the Inhibition is given as 100%.
With `COc1ccc(NC(=O)/C=C/c2ccccc2Cl)cc1OCCN1CCC(NC2CC2)CC1`, the Inhibition was found to be 100%.
Take `COc1ccc(C(=O)Nc2ccc(Cl)cc2C(=O)Nc2ccncc2)cc1`: the Inhibition is on record as 91%.
Consider `Cc1cc2nc(-c3cc(Br)ccc3O)c(-c3cc(Br)ccc3O)nc2cc1C`, for which the Inhibition came to 96%.
For the compound `O=C(Nc1ccc(-c2cccc(-c3nc4cc(C(F)(F)F)ccc4[nH]3)c2)cc1)c1ccncc1`, the Inhibition is on record as 100%.
The compound `CN(CC(=O)Nc1cc(C(F)(F)F)ccc1-n1cncn1)Cc1ccc2ccccc2c1` yielded an Inhibition of 98%.
In turn, `COc1ccc(N2CCN(c3nc(N)c4cc(OC)c(OC)cc4n3)CC2C)cc1.Cl` (stereo not given) displayed an Inhibition of 95%.
On to `Cc1onc(-c2ccccc2Cl)c1C(=O)Nc1cc(Cl)c(Cl)cc1Cl`, for which the Inhibition is reported as 90%.
Take `N#Cc1cc(C(=O)Nc2ccccc2)c(N)nc1SCC(=O)NC(c1ccccc1)c1cccs1` (stereo not given): the Inhibition is given as 98%.
`COc1cc(NC(=O)N2CCc3ccc(OCCC4CCCN4C)cc32)cc(C(F)(F)F)c1.O=C(O)C(F)(F)F` (stereo not given): the Inhibition was 100%.

A further assay deals with Plasmodium falciparum. Description: GSK_TCMDC: Inhibition of Plasmodium falciparum Dd2 in whole red blood cells, using parasite LDH activity as an index of growth. Test compounds present at 2uM. The assay is classed as functional.
The compound `O=C(Nc1ccc(Br)cc1)N(CCN1CCOCC1)CC(O)COCc1ccc(Cl)c(Cl)c1.O=C(O)C(F)(F)F` (stereo not given) showed an Inhibition of 52%.
Turning to `COc1ccc(CN2CCC(CN3CC4(OC3=O)c3ccccc3-c3ccccc34)C2)c(O)c1` (stereo not given), the Inhibition was found to be 79%.
Compound `Cc1cccc2nc(-c3ccc(-c4cccc(NC(=O)c5cnn6cccnc56)c4)cc3)[nH]c12` came in with an Inhibition of 29%.
In turn, `COc1ccc(C=NNc2cc(C)nc3ccc(OC)cc23)c(OC)c1` displayed an Inhibition of 95%.
The compound `CC(C)(C)c1ccc(CNC(=O)c2cc(CNC3CCC(N)CC3)ccc2O)cc1` (stereo not given) gave an Inhibition of 1%.
Turning to `CCC(c1ccccc1)c1nn2c(-c3cccs3)nnc2s1` (stereo not given), the Inhibition worked out at 95%.
Still for that read-out and setting: with `CN1CCN(c2cc3c(cc2Cl)CCN3C(=O)Nc2ccc(NC(=O)c3ccc(C(F)(F)F)cc3)cc2)CC1.Cl` the figure was 99%; with `CCCCOC(=O)c1ccc(Nc2cc(C)nc3ccc(OC)cc23)cc1`, 96%.
As to `CNCCNCc1ccc(-c2ccc(-c3nc4cc(C(F)(F)F)ccc4[nH]3)cc2)cc1.O=C(O)C(F)(F)F`, the Inhibition was 92%.
On the same count and under the same terms, with `O=C(Nc1ccc(-c2ccccc2)s1)N[C@H]1CCN(Cc2ccc(OCCCN3CCCCC3)cc2)C1` the figure was 40%.
The compound `Oc1cccc(-c2nc(-c3ccccc3)c(-c3ccc4oc5ccc(-c6[nH]c(-c7cccc(O)c7)nc6-c6ccccc6)cc5c4c3)[nH]2)c1` came in with an Inhibition of 35%.
On the same count and under the same terms, with `Cc1cc(N(C)C)nc(Nc2ccc(NC(=O)c3ccccc3Cl)cc2)n1` the figure was 31%; with `O=S1(=O)C=C(c2ccccc2)CC1`, 44%; with `Cc1cc(N/N=C/c2cccc([N+](=O)[O-])c2)c2ccc(C(F)(F)F)cc2n1`, 51%.
Still for that read-out and setting: the figure for `CN(C)CCN(C)Cc1ccc(-c2ccc(NC(=O)c3cccc(C#N)c3)cc2)cc1.O=C(O)C(F)(F)F` is 49%; for `Cc1cc(=NN=Cc2ccc(Cl)cc2)c2cc(C(F)(F)F)ccc2[nH]1` it is 32%.
In turn, `O=C(Nc1ccc(Cl)cc1)Nc1cccc(CCNCc2ccccc2)c1.O=C(O)C(F)(F)F` registered an Inhibition of 12%.
For `CCc1c[nH]c2c(N3CCCCC3=O)cc(C(=O)N[C@@H](Cc3ccccc3)[C@H](O)CNCc3cccc(OC)c3)cc12.O=CO`, the Inhibition was determined as 99%.
Regarding `Cc1nc(Nc2ccc(F)cc2)nc(N2CCc3ccccc3C2C)c1CO` (stereo not given), the Inhibition is 95%.
The compound `COc1cc2nccc(Nc3ccc(NC(=O)c4ccc(C)cc4)c(O)c3)c2cc1OC.Cl` displayed an Inhibition of 77%.
`O=C(Nc1cccc(CN2CCCN(CCc3ccccc3)CC2)c1)c1ccc(Cl)c(Cl)c1.O=C(O)C(F)(F)F` showed an Inhibition of 15%.
With `COc1ccc2c(c1)CC(NCc1ccc(-c3ccc4nc[nH]c4c3)cc1)C2.O=C(O)C(F)(F)F` (stereo not given), the Inhibition is reported as 71%.
In the case of `O=C(Nc1ccc(OC2CCN(Cc3ccsc3)C2)c(Cl)c1)c1ccc(F)cc1.O=C(O)C(F)(F)F` (stereo not given), the Inhibition came to 73%.
Consider `CCOc1ccc(OCC(=O)Nc2nc(-c3ccc(OC)cc3)c(C)s2)cc1`, for which the Inhibition stood at 98%.
As for `CC(C)c1cccc(OCC2CCN(c3ncc(C(=O)NC4CC4)cc3Cl)CC2)c1`, the Inhibition was 95%.
`Cc1ccc(C)c(NC(=O)Nc2ccc(Nc3nc(C)cc(N4CCOCC4)n3)cc2)c1` displayed an Inhibition of 48%.
With `CCN(CC)CCCC(C)N=c1cc(C=Cc2ccccc2Cl)[nH]c2cc(Cl)ccc12.O=P(O)(O)O` (stereo not given), the Inhibition stood at 77%.
With `COc1ccc2nccc(N/N=C/c3ccc([N+](=O)[O-])cc3)c2c1`, the Inhibition amounted to 68%.
Regarding `COc1ccc2ncc(Cl)c(CCN3CCC(NCc4ccc5c(n4)NC(=O)CS5)CC3)c2c1.Cl`, the Inhibition came to 34%.
As for `Cc1c(-c2ccc(C(=O)NC3CC(C)(C)NC(C)(C)C3)cc2)[nH]c2cc(Cl)c(Cl)cc12`, the Inhibition is on record as 68%.
`COc1ccc2nc(C)cc(Nc3ccc(Oc4ccc(Cl)cc4)c(Cl)c3)c2c1` yielded an Inhibition of 100%.
`COc1ccc(NC(=O)/C=C/c2ccccc2Cl)cc1OCCN1CCC(NC2CC2)CC1` gave an Inhibition of 66%.
On the same count and under the same terms, with `COc1ccc(C(=O)Nc2ccc(Cl)cc2C(=O)Nc2ccncc2)cc1` the figure was 29%; with `Cc1cc2nc(-c3cc(Br)ccc3O)c(-c3cc(Br)ccc3O)nc2cc1C`, 12%.
As to `O=C(Nc1ccc(-c2cccc(-c3nc4cc(C(F)(F)F)ccc4[nH]3)c2)cc1)c1ccncc1`, the Inhibition came to 23%.
`CN(CC(=O)Nc1cc(C(F)(F)F)ccc1-n1cncn1)Cc1ccc2ccccc2c1` showed an Inhibition of 99%.
The compound `COc1ccc(N2CCN(c3nc(N)c4cc(OC)c(OC)cc4n3)CC2C)cc1.Cl` (stereo not given) yielded an Inhibition of 0%.
The same measure, in the same setting: the figure for `Cc1onc(-c2ccccc2Cl)c1C(=O)Nc1cc(Cl)c(Cl)cc1Cl` is 57%; for `N#Cc1cc(C(=O)Nc2ccccc2)c(N)nc1SCC(=O)NC(c1ccccc1)c1cccs1` (stereo not given) it is 100%.
As for `COc1cc(NC(=O)N2CCc3ccc(OCCC4CCCN4C)cc32)cc(C(F)(F)F)c1.O=C(O)C(F)(F)F` (stereo not given), the Inhibition is 42%.

By Inhibition is commonly meant the percentage by which the read-out fell short of the control.
